Each structure is given as a SMILES string. “And” between values parts separate entries of the source, which are not always exact repeats. Equal values may be shown once. About 83,000 compounds went through this panel and 20% of them were active in at least one assay; those are over-represented in the sample as a whole.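 For each line, cells grew in 96-well plates with the test compound present at a single concentration for 48 hours.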 Values without a mark were called inactive. The source made the active and inactive calls.

The record followed here is PubChem BioAssay (NCI).

One assay deals with NCI-H460 lung. In words: NCI-60 one-dose screen, 48 h (100 = growth as untreated, 0 = no growth, -100 = all killed). Particulars: 0.01 µM. The protocol:
Growth inhibition of the NCI-H460 human Non-Small Cell Lung tumor cell line is measured as a screen for anti-cancer activity. Cells are grown in 96 well plates and exposed to the test compound for 48 hours. Compounds are tested at a single concentration, which is 10^-5 M for most compounds. The reported endpoint is percent growth (GI% or GIPRCNT), where numbers from 0 - 100% represent growth inhibition, and numbers from -100% - 0 represent cell death. For example, a value of 40 represents 60% growth inhibition. A value of 0 means no net growth occurred over the course of the experiment. A value of -40 indicates 40% of cells at the beginning of the experiment died by the end of the experiment. A value of -100 means all cells are dead at the end of the experiment.
NCI-60 Human Tumor Cell Lines Screen was performed using the standard one-dose NCI protocol, which is described in more detail at https://dtp.cancer.gov/discovery_development/nci-60/default.htm.
Compounds with GIPRCNT values below 10 were considered active. Activity score was based on GIPRCNT using the following formula: […]
Score is 0 for GIPRCNT values of 100 or above, 50 for GIPRCNT values of 0, and 100 for GIPRCNT values of -100.
In the case of `CC(=O)O[C@H]1C(=O)[C@@]2(C)[C@H]([C@H](OC(=O)c3ccccc3)[C@]3(O)C[C@H](OC(=O)[C@H](O)[C@@H](NC(=O)c4ccccc4)c4ccccc4)C(C)=C1C3(C)C)[C@]1(OC(C)=O)CO[C@@H]1C[C@@H]2O`, the growth is 13.8%.

The same assay, now with this note: 2.5 µM.
With `CC(=O)O[C@H]1C(=O)[C@@]2(C)[C@H]([C@H](OC(=O)c3ccccc3)[C@]3(O)C[C@H](OC(=O)[C@H](O)[C@@H](NC(=O)c4ccccc4)c4ccccc4)C(C)=C1C3(C)C)[C@]1(OC(C)=O)CO[C@@H]1C[C@@H]2O`, the growth was 3.32% (active).

Staying with this assay, now noted: 5 µM.
In the case of `CC(=O)O[C@H]1C(=O)[C@@]2(C)[C@H]([C@H](OC(=O)c3ccccc3)[C@]3(O)C[C@H](OC(=O)[C@H](O)[C@@H](NC(=O)c4ccccc4)c4ccccc4)C(C)=C1C3(C)C)[C@]1(OC(C)=O)CO[C@@H]1C[C@@H]2O`, the growth was 4.65% (active).

The assay is the same for the next values; noted with them: 10 µM.
As to `CCOC(=O)[C@]1(Br)CC[C@@]1(Br)C(=O)OCC`, the growth is 117%.
On to `O=C1C(Cl)=C(Cl)C(Cl)(Cl)C(Cl)C1(Cl)Cl` (stereo not given), for which the growth is 118%.
As for `CC(=O)O[C@H]1C(=O)[C@@]2(C)[C@H]([C@H](OC(=O)c3ccccc3)[C@]3(O)C[C@H](OC(=O)[C@H](O)[C@@H](NC(=O)c4ccccc4)c4ccccc4)C(C)=C1C3(C)C)[C@]1(OC(C)=O)CO[C@@H]1C[C@@H]2O`, the growth is 8.92% (active) and 6.58% (active).
In the case of `COc1ccc2c(c1)[nH]c1c(/C=C/c3ccccc3)nccc12`, the growth is 56.2%.
On to `O=C1c2cccc3cc([N+](=O)[O-])cc(c23)C(=O)N1CCN1CCCC1`, for which the growth was -28.8% (active).
For the molecule `Cc1cc(N=C2C=CC(=[N+](C)C)C=C2)c(N)cc1N`, the growth is 102%.
The same measure, in the same setting: with `S=C1SCN(CCc2ccccc2)CN1CCc1ccccc1` the figure was 108%; with `CCC(C)(c1ccc(O)c(C)c1)c1ccc(O)c(C)c1`, 97.3%.
For the molecule `O=C1C=CC(=O)N1c1ccc(N2C(=O)C=CC2=O)cc1`, the growth is 103%.
Turning to `O=c1[nH]cc(/C=N\Nc2ccccc2)c(=O)[nH]1`, the growth was 47.6%.
Still for that read-out and setting: with `O=[N+]([O-])c1cc(S(=O)(=O)Nc2ccccc2)ccc1Cl` the figure was 108%; with `CCC(=O)Oc1ccc(/C=N/NC(N)=S)nc1`, 52%.
Still for that read-out and setting: with `CN(CC(=O)O)c1ccc(/C=C/c2ccnc3ccccc23)cc1` the figure was 94.5%.
Same read-out and setting: with `O=C(CNS(=O)(=O)Cc1ccccc1)NNc1ccccc1` the figure was 29.4%.
Turning to `COc1cccc(C(c2cc3c(cc2O)OCO3)N2CCOCC2)c1OC` (stereo not given), the growth was 104%.
On the same count and under the same terms, with `NCc1c(O)ccc2ccccc12` the figure was 108%; with `S=P(N1CC1)(N1CC1)N1CC1`, 116% and 40.2%; with `O=S(=O)(c1cc(Cl)ccc1O)c1cc(Cl)ccc1O`, 85.1%.
In the case of `Cn1ncc2cc3c(Nc4ccc(Cl)cc4)cccc3nc21`, the growth was 89.8%.
Same read-out and setting: in the case of `CN(C)CCNc1cccc2sc3ccc(O)cc3c(=O)c12` it was 16%; in that of `Cc1cc(C)c(N2C(=O)CC(Sc3ccccc3N)C2=O)c(C)c1` (stereo not given), 95.6%.
Same read-out and setting: in the case of `CN(C)c1ccc(/C=C/c2ccnc3ccccc23)cc1N` it was 77.9%.
Still for that read-out and setting: with `O=C(NC(=S)Nc1ccccn1)c1ccccc1` the figure was 94%.
Turning to `Cc1cc(Cl)ccc1NC(=O)/C(Cl)=C1/Sc2ccccc2NC1=O`, the growth is 99.4%.
On to `CC1CCC2(C(=O)O)CCC3(C)C(=CCC4C5(C)CC(O)C(O)C(C)(CO)C5C(O)CC43C)C2C1C` (stereo not given), for which the growth is 111%.
Turning to `O=Nc1ccc(Nc2ccccc2)cc1`, the growth was 97.8%.
Still for that read-out and setting: in the case of `ClCCn1c(CCl)nc2ccc(Cl)cc21` it was 0.311% (active); in that of `C=C1N(C)c2ccc(Cl)cc2C1(C)C`, 39.4%; in that of `O=C1c2ccccc2CCC1(Br)Br`, 95%.
As for `O=C(O)c1ccccc1.[Ag]`, the growth is 100%.
The same measure, in the same setting: with `N#CC(=C1C=CC(=NO)C=C1)c1ccccc1` the figure was 1.48% (active); with `Cc1cc(O)c2c(c1O)C(=O)C13C(=C2O)C(=O)C2C(O)C1C1C(O)C3C(=O)C3=C(O)c4c(O)cc(C)c(O)c4C(=O)C321` (stereo not given), 0.0816% (active).
Same read-out and setting: in the case of `COc1cc(N)ccc1Nc1c2ccccc2nc2ccccc12` it was 4.72% (active); in that of `COc1ccc2oc(-c3ccc(Cl)cc3)c(N3CCN(C)CC3)c2c1`, -62.6% (active).
Regarding `Cn1c2nc3ccccc3c-2nc2ccccc21`, the growth is 86.9% and 86.5%.
On the same count and under the same terms, with `COc1ccc(C(C#N)=C2C=CC(=NO)C=C2)cc1` the figure was 65.8%.

The assay is the same for the next values; noted with them: 100 µM.
For the molecule `S=P(N1CC1)(N1CC1)N1CC1`, the growth is 26.3%.
